Results filed as inconclusive are left out. The source made the active and inactive calls. Unless noted, calls come from the whole dose curve; as a rule, active = well fitted curve in the direction sought with a large enough effect; inconclusive = small, poorly fitted or top-dose-only effect, or another doubt; inactive = no such curve, though single readings can be large; an effect the other way counts as inactive or inconclusive.
Columns and labels:
[1] = target: Cytochrome P450 3A4 (Homo sapiens) (UniProt P08684); test: qHTS Assay for Inhibitors and Substrates of Cytochrome P450 3A4 (AID 884); note: % is set by controls: 0 for no effect and ±100 for the full control effect; nearly all actives have a fitted effect of over 50% in size
Sequence of Cytochrome P450 3A4 (Homo sapiens) (P08684 whole entry, looked up): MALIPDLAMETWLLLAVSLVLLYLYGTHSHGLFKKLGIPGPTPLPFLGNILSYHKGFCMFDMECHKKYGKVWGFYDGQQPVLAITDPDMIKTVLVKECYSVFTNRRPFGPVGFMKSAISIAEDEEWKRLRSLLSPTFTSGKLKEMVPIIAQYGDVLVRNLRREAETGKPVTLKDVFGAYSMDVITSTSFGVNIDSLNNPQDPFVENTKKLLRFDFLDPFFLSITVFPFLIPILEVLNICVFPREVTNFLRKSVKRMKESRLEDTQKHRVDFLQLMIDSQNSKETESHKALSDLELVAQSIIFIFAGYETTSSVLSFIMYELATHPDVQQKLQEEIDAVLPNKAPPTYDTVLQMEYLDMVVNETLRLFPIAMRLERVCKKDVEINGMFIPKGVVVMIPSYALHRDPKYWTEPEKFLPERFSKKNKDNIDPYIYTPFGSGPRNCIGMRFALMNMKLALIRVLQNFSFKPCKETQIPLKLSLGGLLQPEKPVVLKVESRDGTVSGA
Summary of the method: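 Luminescent readout of luciferin produced by CYP3A4 (20 nM) dealkylation of Luciferin-PPXE, 25 uM (its KM). NADPH-driven reaction ran 60 min at RT after 10 min compound preincubation; data scaled to 57 uM ketoconazole as 100% inhibition.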

[2] = Confirmation and Secondary Assay for Modulators of Hemoglobin Beta Chain Splicing at IVS2 705 locus (AID 930);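 note: HeLa cells stably expressing the EGFP-705 splicing reporter; GFP fluorescence per well restored by corrected splicing of the IVS2-705 intron in EGFP; % of control where 0% means no effect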
Summary of the method: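 Stable HeLa line with EGFP disrupted by mutant beta-globin intron 2 (705). Overnight attachment, then 2 days of compound at 37C, 5% CO2. Signal: peak GFP intensity summed over objects 5-250 µm.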

[3] = qHTS Assay for Lipid Storage Modulators (AID 1519; calls by dose curve; for activity change, negative = inhibition: % is set by controls: 0 for no effect and ±100 for the full control effect); conditions: Drosophila S3 cells, BODIPY lipid droplet/cell ratio, laser cytometry, cells loaded with oleic acid
Summary of the method: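 Cells seeded at 5,000 per well were treated with compounds over a concentration series and loaded with oleic acid (400 uM, as added). Lipid droplet fluorescence (488 nm excitation, 500-530 nm channel) was read by laser-scanning cytometry and normalized to 20 uM Triacsin C.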

[4] = target: ATP-dependent 6-phosphofructokinase (Trypanosoma brucei brucei) (UniProt O15648); test: qHTS Assay to Find Inhibitors of T. brucei phosphofructokinase: hit validation (AID 492961); note: % is set by controls: 0 for no effect and ±100 for the full control effect
Sequence of ATP-dependent 6-phosphofructokinase (Trypanosoma brucei brucei) (O15648 whole entry, looked up): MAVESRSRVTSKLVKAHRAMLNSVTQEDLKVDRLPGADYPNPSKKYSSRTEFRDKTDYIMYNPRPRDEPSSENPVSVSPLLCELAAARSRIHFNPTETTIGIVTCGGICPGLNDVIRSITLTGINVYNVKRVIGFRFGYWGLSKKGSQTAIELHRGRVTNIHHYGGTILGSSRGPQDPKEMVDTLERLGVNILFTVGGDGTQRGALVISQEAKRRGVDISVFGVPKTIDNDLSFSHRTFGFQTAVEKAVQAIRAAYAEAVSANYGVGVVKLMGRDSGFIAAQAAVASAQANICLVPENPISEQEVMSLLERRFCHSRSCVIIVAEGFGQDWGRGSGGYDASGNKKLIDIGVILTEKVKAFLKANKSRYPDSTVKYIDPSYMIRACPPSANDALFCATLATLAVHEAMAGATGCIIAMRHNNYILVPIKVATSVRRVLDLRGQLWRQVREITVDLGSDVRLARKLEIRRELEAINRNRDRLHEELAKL
Summary of the method: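 Luminescence from ADP-Glo reports ADP generated as T. brucei PFK (1.25 nM) phosphorylates 0.5 mM fructose-6-phosphate using 0.1 mM ATP. Reactions ran 45 min at room temperature, pH 8.0.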

[5] = target: Ubiquitin carboxyl-terminal hydrolase 1 (Homo sapiens) (UniProt O94782); test: Inhibitors of USP1/UAF1: Pilot qHTS (AID 504865);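 note: rhodamine fluorescence freed from ubiquitin-rhodamine substrate followed over time; top concentration of the series differs between compounds; % is set by controls: 0 for no effect and ±100 for the full control effect; nearly all actives have a fitted effect of over 35% in size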
Sequence of Ubiquitin carboxyl-terminal hydrolase 1 (Homo sapiens) (O94782 whole entry, looked up): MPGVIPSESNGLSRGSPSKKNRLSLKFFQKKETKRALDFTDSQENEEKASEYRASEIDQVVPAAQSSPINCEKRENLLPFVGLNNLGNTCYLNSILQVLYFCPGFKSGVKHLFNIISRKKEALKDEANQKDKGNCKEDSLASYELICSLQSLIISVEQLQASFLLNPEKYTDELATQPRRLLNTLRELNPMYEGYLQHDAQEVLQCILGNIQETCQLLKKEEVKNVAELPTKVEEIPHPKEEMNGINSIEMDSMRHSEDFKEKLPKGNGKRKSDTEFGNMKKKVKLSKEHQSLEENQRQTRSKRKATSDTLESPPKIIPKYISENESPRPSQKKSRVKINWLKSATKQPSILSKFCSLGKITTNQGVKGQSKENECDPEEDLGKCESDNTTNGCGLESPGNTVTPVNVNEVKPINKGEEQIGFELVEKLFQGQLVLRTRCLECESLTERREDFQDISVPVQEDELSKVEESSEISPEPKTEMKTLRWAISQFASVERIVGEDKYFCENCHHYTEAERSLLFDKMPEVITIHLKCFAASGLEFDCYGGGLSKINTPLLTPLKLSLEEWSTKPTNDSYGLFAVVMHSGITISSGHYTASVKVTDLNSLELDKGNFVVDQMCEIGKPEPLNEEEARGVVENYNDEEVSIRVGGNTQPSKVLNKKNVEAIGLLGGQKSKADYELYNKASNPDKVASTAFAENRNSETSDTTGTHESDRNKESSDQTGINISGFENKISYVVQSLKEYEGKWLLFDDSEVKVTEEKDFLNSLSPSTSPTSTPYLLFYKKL
Summary of the method: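 Deubiquitinase activity followed as kinetic rhodamine fluorescence release from 150 nM Ub-Rho. 1 nM USP1/UAF1 with compound, after 15 min room-temperature preincubation, in HEPES pH 7.8 buffer containing TCEP, EDTA, BSA and Tween-20.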

[6] = target: Luciferin 4-monooxygenase (Photinus pyralis) (UniProt P08659); test: Biochemical firefly luciferase enzyme assay for NPC (AID 624030);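 note: purified P. pyralis luciferase at 10 nM with luciferin and ATP substrate; 0% = DMSO and -100% = full luciferase inhibition by PTC124 control; nearly all actives have a fitted effect of over 70% in size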
Sequence of Luciferin 4-monooxygenase (Photinus pyralis) (P08659 whole entry, looked up): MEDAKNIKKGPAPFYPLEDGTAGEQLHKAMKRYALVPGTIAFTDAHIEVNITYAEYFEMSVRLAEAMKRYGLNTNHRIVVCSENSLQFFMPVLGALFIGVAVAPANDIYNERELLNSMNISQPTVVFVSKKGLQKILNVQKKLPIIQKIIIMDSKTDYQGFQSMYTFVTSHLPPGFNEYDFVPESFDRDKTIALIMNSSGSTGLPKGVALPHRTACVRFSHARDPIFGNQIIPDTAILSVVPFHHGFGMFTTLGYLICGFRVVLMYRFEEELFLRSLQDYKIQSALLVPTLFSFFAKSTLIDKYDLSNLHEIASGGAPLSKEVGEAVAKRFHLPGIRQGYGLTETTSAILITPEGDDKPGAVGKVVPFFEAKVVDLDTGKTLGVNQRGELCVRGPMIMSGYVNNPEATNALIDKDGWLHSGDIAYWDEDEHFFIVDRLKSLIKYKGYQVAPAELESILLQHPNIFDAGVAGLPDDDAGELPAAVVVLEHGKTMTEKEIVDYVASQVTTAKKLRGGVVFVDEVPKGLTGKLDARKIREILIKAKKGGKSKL
Summary of the method: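 Purified P. pyralis luciferase at 10 nM in 50 mM Tris Acetate (final), luminescence read within 5 minutes of enzyme addition to compounds. Activity normalised to PTC124 versus DMSO; concentration-response curves classed by r2, magnitude and activity.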

[7] = S16 Schwann cell viability assay (CellTiter-Glo assay) (AID 624031);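 note: cellular ATP luminescence as a viability measure; plate controls were DMSO-treated cells for no effect and cell-free wells for full effect; nearly all actives have a fitted effect of over 70% in size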
Summary of the method: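 Native S16 Schwann cells (rat), serum-containing medium, overnight attachment then 24 h drug exposure at 37 °C/5% CO2. CellTiter-Glo ATP signal; normalized to cell-free and vehicle wells.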

[8] = S16 Schwann cell PMP22 intronic element firefly luciferase assay (AID 624032);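 note: plate controls were DMSO for no effect and PTC124 positive control mean for full effect; nearly all actives have a fitted effect of over 30% in size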
Summary of the method: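 Rat S16 Schwann cells stably carrying firefly luciferase driven by a PMP22 intronic element, in 10% FBS, treated 24 h at 37 C. ONE-Glo luminescence normalized to PTC124 control and DMSO (0%); curves classed by r2, magnitude and activity.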

[9] = qHTS Assay for Identifying Gametocytocidal Compounds (AID 743244);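 note: % is set by controls: 0 for no effect and ±100 for the full control effect; actives lower the fluorescent signal which means gametocytes are killed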; conditions: P. falciparum 3D7 stage III-V gametocytes, alamarBlue, 72 h; max response: stronger effect = lower value
Summary of the method: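 Stage III–V gametocytes of P. falciparum 3D7 were seeded at 20,000 cells/well onto pre-dispensed compounds. After 72 h, 37 °C, 5% CO2, alamarBlue was added for another 24 h.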

[10] = P-glycoprotein substrates identified in KB-8-5-11 adenocarcinoma cell line, qHTS therapeutic library screen (AID 1346987); note: % is set by controls: 0 for no effect and ±100 for the full control effect; nearly all actives have a fitted effect of over 65% in size
Summary of the method: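 Compounds are pinned in dose-response onto KB-8-5-11 cells (500 cells/well, colchicine-free medium) and left 72 h at 37 degree C. CellTiter-Glo luminescence then yields AC50 values.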

[11] = qHTS for Inhibitors of the Functional Ribonucleoprotein Complex (vRNP) of Lassa (LASV) Arenavirus: LASV Primary Screen - GLuc reporter signal (AID 1347082; calls by dose curve; tested in HEK293 reporter line; note: % is set by controls: 0 for no effect and ±100 for the full control effect; nearly all actives have a fitted effect of over 60% in size)
[12] = qHTS for Inhibitors of the Functional Ribonucleoprotein Complex (vRNP) of Lassa (LASV) Arenavirus: Viability assay - alamar blue signal for LASV Primary Screen (AID 1347083; calls by dose curve; tested in HEK293 reporter line; note: % is set by controls: 0 for no effect and ±100 for the full control effect; nearly all actives have a fitted effect of over 80% in size)
[13] = qHTS for Inhibitors of the Functional Ribonucleoprotein Complex (vRNP) of Lymphocytic Choriomeningitis Arenaviruses (LCMV): Viability assay - alamar blue signal for LCMV Primary Screen (AID 1347085; calls by dose curve; tested in HEK293 reporter line; note: % is set by controls: 0 for no effect and ±100 for the full control effect; nearly all actives have a fitted effect of over 80% in size)
[14] = target: Nucleoprotein (Lymphocytic choriomeningitis virus (strain Armstrong)) (UniProt P09992); test: qHTS for Inhibitors of the Functional Ribonucleoprotein Complex (vRNP) of Lymphocytic Choriomeningitis Arenaviruses (LCMV): LCMV Primary Screen - GLuc reporter signal (AID 1347086; calls by dose curve; note: % is set by controls: 0 for no effect and ±100 for the full control effect; nearly all actives have a fitted effect of over 70% in size)
Sequence of Nucleoprotein (Lymphocytic choriomeningitis virus (strain Armstrong)) (P09992 whole entry, looked up): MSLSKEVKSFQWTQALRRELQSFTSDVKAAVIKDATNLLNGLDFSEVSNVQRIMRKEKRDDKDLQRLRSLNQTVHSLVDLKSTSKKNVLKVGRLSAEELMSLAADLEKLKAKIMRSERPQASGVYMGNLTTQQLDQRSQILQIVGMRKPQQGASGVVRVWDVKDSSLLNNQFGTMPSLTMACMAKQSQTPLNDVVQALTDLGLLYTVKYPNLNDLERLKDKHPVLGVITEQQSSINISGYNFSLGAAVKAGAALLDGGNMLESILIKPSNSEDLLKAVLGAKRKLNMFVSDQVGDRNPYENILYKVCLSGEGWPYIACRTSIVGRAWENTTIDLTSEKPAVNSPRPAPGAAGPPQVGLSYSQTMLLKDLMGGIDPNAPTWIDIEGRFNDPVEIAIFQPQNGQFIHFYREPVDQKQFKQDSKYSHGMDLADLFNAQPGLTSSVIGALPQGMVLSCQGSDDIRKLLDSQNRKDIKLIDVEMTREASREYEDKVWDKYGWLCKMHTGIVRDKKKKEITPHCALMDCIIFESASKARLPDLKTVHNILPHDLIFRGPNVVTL

3D7 = test: qHTS profiling for inhibitors of Plasmodium falciparum proliferation (AID 504749);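 note: 0% = DMSO vehicle and full inhibition = artemisinin control; nearly all actives have a fitted effect of over 60% in size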; conditions: P. falciparum in erythrocytes, SYBR Green DNA, 72 h; series mostly up to 28.7 µM
Summary of the method: (§1)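 Each compound contacts P. falciparum-infected red blood cells for 72 h at 37 C; lysis buffer (Tris, EDTA, saponin, Triton X, SYBR Green I) is added and fluorescence measured next morning; values normalized to controls.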

7G8 = test: as above; conditions: P. falciparum in erythrocytes, SYBR Green DNA, 72 h; series mostly up to 28.7 µM
Summary of the method: as §1

AA1029 = test: as above; conditions: P. falciparum in erythrocytes, SYBR Green DNA, 72 h; series mostly up to 28.7 µM
Summary of the method: as §1

AS120 = test: as above; conditions: P. falciparum in erythrocytes, SYBR Green DNA, 72 h; series mostly up to 28.7 µM
Summary of the method: as §1

ATS189 = test: as above; conditions: P. falciparum in erythrocytes, SYBR Green DNA, 72 h; series mostly up to 28.7 µM
Summary of the method: as §1

ATS95 = test: as above; conditions: P. falciparum in erythrocytes, SYBR Green DNA, 72 h; series mostly up to 28.7 µM
Summary of the method: as §1

C2A = test: as above; conditions: P. falciparum in erythrocytes, SYBR Green DNA, 72 h; series mostly up to 28.7 µM
Summary of the method: as §1

CP185 = test: as above; conditions: P. falciparum in erythrocytes, SYBR Green DNA, 72 h; series mostly up to 28.7 µM
Summary of the method: as §1

CP191 = test: as above; conditions: P. falciparum in erythrocytes, SYBR Green DNA, 72 h; series mostly up to 28.7 µM
Summary of the method: as §1

CP192 = test: as above; conditions: P. falciparum in erythrocytes, SYBR Green DNA, 72 h; series mostly up to 28.7 µM
Summary of the method: as §1

CP194 = test: as above; conditions: P. falciparum in erythrocytes, SYBR Green DNA, 72 h; series mostly up to 28.7 µM
Summary of the method: as §1

CP201 = test: as above; conditions: P. falciparum in erythrocytes, SYBR Green DNA, 72 h; series mostly up to 28.7 µM
Summary of the method: as §1

CP203 = test: as above; conditions: P. falciparum in erythrocytes, SYBR Green DNA, 72 h; series mostly up to 28.7 µM
Summary of the method: as §1

CP211 = test: as above; conditions: P. falciparum in erythrocytes, SYBR Green DNA, 72 h; series mostly up to 28.7 µM
Summary of the method: as §1

CP215 = test: as above; conditions: P. falciparum in erythrocytes, SYBR Green DNA, 72 h; series mostly up to 28.7 µM
Summary of the method: as §1

CP217 = test: as above; conditions: P. falciparum in erythrocytes, SYBR Green DNA, 72 h; series mostly up to 28.7 µM
Summary of the method: as §1

CP237 = test: as above; conditions: P. falciparum in erythrocytes, SYBR Green DNA, 72 h; series mostly up to 28.7 µM
Summary of the method: as §1

CP238 = test: as above; conditions: P. falciparum in erythrocytes, SYBR Green DNA, 72 h; series mostly up to 28.7 µM
Summary of the method: as §1

CP247 = test: as above; conditions: P. falciparum in erythrocytes, SYBR Green DNA, 72 h; series mostly up to 28.7 µM
Summary of the method: as §1

CP250 = test: as above; conditions: P. falciparum in erythrocytes, SYBR Green DNA, 72 h; series mostly up to 28.7 µM
Summary of the method: as §1

CP252 = test: as above; conditions: P. falciparum in erythrocytes, SYBR Green DNA, 72 h; series mostly up to 28.7 µM
Summary of the method: as §1

CP256 = test: as above; conditions: P. falciparum in erythrocytes, SYBR Green DNA, 72 h; series mostly up to 28.7 µM
Summary of the method: as §1

C[N+](C)(C)CC(=O)[O-]
inactive: Potency [1] | outcome [2] | activity change, negative = inhibition ([3]; at 57.5 µM (top of the series)) 3.78% | Potency [4] | Potency [5] | Potency [6] | Potency [7] | Potency [8] | max response [9] 14.9% | Potency [10] | Potency [11] | Potency [12] | Potency [13] | Potency [14] | Potency (3D7) | Potency (7G8) | Potency (AA1029) | Potency (AS120) | Potency (ATS189) | Potency (ATS95) | Potency (C2A) | Potency (CP185) | Potency (CP191) | Potency (CP192) | Potency (CP194) | Potency (CP201) | Potency (CP203) | Potency (CP211) | Potency (CP215) | Potency (CP217) | Potency (CP237) | Potency (CP238) | Potency (CP247) | Potency (CP250) | Potency (CP252) | Potency (CP256)
0.576%: max response ([3]; measured here: cell count channel max response)
6.22%: max response ([3]; measured here: lipid channel max response)
